In PubChem BioAssay AID602295 (Broad Institute, 2012):
Active and inactive are the calls of the source.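 Rule for the calls: active = every separate test run called active, meaning the signal drops and a potency is fitted within twice the top valid dose; inconclusive = runs disagree, poor fit, or flat partial inhibition; inactive = all runs inactive, flat, opposite direction or too weak.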

What follows are compounds tested against Mitogen-activated protein kinase 3 (Homo sapiens) (UniProt P27361) (assay: inhibition of MAPK3 kinase activity – biochemical, ADP-Glo luminescence, cherry pick, set 2, selectivity assay for Dyrk1A inhibitor NFAT project, dose response (AID 602295)). Details: ERK1 kinase, 120 min; series mostly up to 10 µM; activity change, negative = inhibition: at the top concentration.
Chain of Mitogen-activated protein kinase 3 (Homo sapiens) (P27361 whole entry, looked up): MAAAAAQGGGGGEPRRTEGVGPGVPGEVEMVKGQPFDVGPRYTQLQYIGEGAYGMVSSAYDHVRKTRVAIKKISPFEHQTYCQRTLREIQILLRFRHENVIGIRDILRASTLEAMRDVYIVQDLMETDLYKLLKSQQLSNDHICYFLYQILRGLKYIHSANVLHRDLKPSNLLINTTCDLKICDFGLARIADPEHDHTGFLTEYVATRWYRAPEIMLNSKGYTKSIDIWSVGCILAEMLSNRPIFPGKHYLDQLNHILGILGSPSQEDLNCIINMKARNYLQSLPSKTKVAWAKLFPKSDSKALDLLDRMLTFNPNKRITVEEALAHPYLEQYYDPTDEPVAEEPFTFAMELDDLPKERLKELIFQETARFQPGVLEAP

Activity change, negative = inhibition, inactive:
FC(F)(F)c1cccc(Nc2nccc(-c3ccc4c(c3)OCO4)n2)c1 5.81%
CN(Cc1nccs1)c1ncnc2ccc(-c3ccc4c(c3)OCO4)cc12 13.9%
Cc1noc(NS(=O)(=O)c2ccc(NC(=O)c3oc4ccc(F)cc4c3C)cc2)c1C 9.38%
CCN(Cc1cccs1)c1ncnc2ccc(-c3ccc4c(c3)OCO4)cc12 13.5%
CC(=O)Nc1cccc(NC(=O)c2cc3ccccc3o2)c1 13.8%
N#CCSc1nc(Nc2ccc3c(c2)OCO3)c2ccccc2n1 -21.8%
Clc1ccc(CNc2nccc(-c3ccc4c(c3)OCCO4)n2)cc1Cl 31.5%
COc1cccc(NC(=O)c2sc(NC(=O)c3ccncc3)nc2C)c1 -10.8%
COc1cccc(Nc2ncnc3ccccc23)c1 4.09%
COc1ccc(C(=O)c2sc(Nc3ccccc3F)nc2N)cc1 -20.3%
CN(Cc1cccs1)c1ncnc2ccc(-c3ccc4c(c3)OCO4)cc12 19.4%
COc1cccc(Nc2nc(NCCO)c3ccccc3n2)c1 14.1%
CC(=O)Nc1ccc(Nc2cc(C)nc3c(-c4ccccc4)cnn23)cc1 -6.73%
Clc1cc(Cl)cc(CNc2ncncc2-c2ccc3c(c2)OCO3)c1 10.1%
Cc1noc(CN(C)c2ncnc3ccc(-c4ccc5c(c4)OCO5)cc23)n1 24.3%
CC(=O)Nc1ccc(SCc2ncc(-c3ccccc3)o2)cc1 -22.2%
c1csc(CNc2ncnc3ccc(-c4ccoc4)cc23)c1 37.5%
c1cncc(-c2nc(NCc3ccco3)c3ccccc3n2)c1 -18.8%
Cc1noc(NS(=O)(=O)c2ccc(NC(=O)c3oc4ccc(Cl)cc4c3C)cc2)c1C -10.1%
Cc1nc(CNc2ncnc3ccc(-c4ccc5c(c4)OCO5)cc23)cs1 25.5%
c1cncc(CNc2nccc(-c3ccc4[nH]ncc4c3)n2)c1 -16.2%
Cc1csc(CN(C)c2ncnc3ccc(-c4ccc5c(c4)OCO5)cc23)n1 -18.1%
Clc1ccc(CNc2nccc(-c3ccc4cn[nH]c4c3)n2)cc1Cl -3.78%
Cc1occc1CNc1ncnc2ccc(-c3ccc4c(c3)OCO4)cc12 41.3%
c1cncc(CNc2cc(-c3ccc4c(c3)OCO4)ncn2)c1 15.9%
Cc1nc(N)sc1-c1csc(Nc2ccccc2)n1 -26.4%
CN(C)c1ccc(-c2nccc(NCc3cccs3)n2)cc1 -15.6%
Fc1cccc(Nc2nc(-c3ccncc3)nc3ccccc23)c1 10.8%
COc1cccc(Nc2nc(-c3ccc(O)cc3)cs2)c1 18.6%
Brc1cc(Br)cc(CNc2nccc(-c3ccc4c(c3)OCO4)n2)c1 9.15%
c1cncc(CNc2ccnc(-c3ccc4[nH]ncc4c3)n2)c1 8.55%

outcome, inactive:
CCOC(=O)c1ccc(-c2ccc3ncnc(NCc4ccc(C)o4)c3c2)o1
